Compound activity (PubChem)
Hits are enriched below; roughly 2.9% of the tested compounds scored in any of these assays.
TSHR antagonist = blocks TSH signaling through the human TSH receptor; P16473; TSHR-expressing cells, TSH-stimulated cAMP HTRF, 2 h; stronger effect = lower value; activity change, negative = inhibition, % at 11.5 µM; 0.2% of 330,000 active;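 active = activity change below a set negative limit, meaning inhibition stronger than a set level, cut at about -70% in these data; inconclusive = activity change between two set negative limits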
Target sequence (P16473 whole entry, looked up): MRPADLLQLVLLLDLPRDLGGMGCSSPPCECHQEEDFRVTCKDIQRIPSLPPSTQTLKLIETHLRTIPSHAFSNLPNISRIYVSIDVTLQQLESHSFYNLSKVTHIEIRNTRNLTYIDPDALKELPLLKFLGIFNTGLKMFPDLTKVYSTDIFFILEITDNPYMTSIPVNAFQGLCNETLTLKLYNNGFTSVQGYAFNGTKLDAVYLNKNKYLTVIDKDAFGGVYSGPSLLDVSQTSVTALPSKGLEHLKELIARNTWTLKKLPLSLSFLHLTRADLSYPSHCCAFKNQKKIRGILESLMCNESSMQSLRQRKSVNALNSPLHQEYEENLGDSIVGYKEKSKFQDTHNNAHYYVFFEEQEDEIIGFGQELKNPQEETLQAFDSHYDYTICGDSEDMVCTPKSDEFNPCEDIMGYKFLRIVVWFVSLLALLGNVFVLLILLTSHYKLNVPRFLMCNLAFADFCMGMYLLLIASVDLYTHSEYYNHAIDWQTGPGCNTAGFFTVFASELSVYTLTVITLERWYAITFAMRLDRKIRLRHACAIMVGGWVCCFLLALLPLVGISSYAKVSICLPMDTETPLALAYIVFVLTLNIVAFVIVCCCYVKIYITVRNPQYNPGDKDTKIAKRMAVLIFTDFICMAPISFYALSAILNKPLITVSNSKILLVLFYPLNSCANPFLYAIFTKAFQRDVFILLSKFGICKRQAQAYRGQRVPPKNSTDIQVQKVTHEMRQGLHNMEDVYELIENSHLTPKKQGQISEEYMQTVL
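Inhibition of cAMP made by TSHR-expressing cells under TSH stimulation (4nM final, EC80; 2 h, 37 deg C) is quantified with a one-step lysis HTRF kit, anti-cAMP cryptate versus cAMP-d2.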
B2AR arrestin = beta2AR (human) beta-arrestin recruitment activity. Potency, µM (doses to about 46.1 µM), actives largely listed as activators. beta-arrestin recruitment to beta2AR, cell-based reporter. AID 492947. 0.02% of 330,000 active; active = well fitted activation curve with a large enough effect; inconclusive = small, poorly fitted or top-dose-only effect; also: nearly all actives have a fitted effect of over 65% in size
D3 antag = D3 dopamine receptor (human) antagonism | D3R cells, DiscoveRx beta-arrestin luminescence, antagonist mode; stronger effect = lower value | 2.5% of 360,000 active | max response, negative = inhibition, % | P35462; in the data active = max response below about -50%; inconclusive = no clear call, values can overlap the other calls
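Cells expressing the human receptor were seeded at 1500 cells/well, incubated overnight at 37 degrees C in 5% CO2, then exposed to library compounds with dopamine controls for 90 minutes at 37 degrees C before luminescent detection.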
D3 ag = activates the human D3 dopamine receptor. P35462. D3R DiscoveRx beta-arrestin cells, luminescence, 90 min. max activation, %. 0.58% of 410,000 active; in the data active = max activation above about 30%
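Agonist mode: compounds and dopamine controls were applied to plated cells for 90 min at 37 degrees C after an overnight attachment at 1500 cells/well. Luminescent read-out followed 30 - 60 minutes at room temperature with DiscoveRx detection reagent.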
Numbers stand for hits; . = inactive; ? = inconclusive; / = not tested or not shown.

SMILES	TSHR antagonist	B2AR arrestin	D3 antag	D3 ag
Cc1ccc(C)c2sc(NC(=O)c3ccc(N4CCCCC4)c([N+](=O)[O-])c3)nc12	.	.	-59.1	.
COc1ccccc1CNC(=O)c1ccc(C)c(-n2cnc3cccnc32)c1	/	/	/	.
CC(C)(C)OC(=O)[C@H]1[C@H](c2ccc([N+](=O)[O-])cc2)C2(C(=O)c3ccccc3C2=O)C2c3ccccc3C=NN21 (stereo not given in full)	.	.	-58.9	.
CCOc1ccc(NC(=O)CN2CCN(c3ccccc3C)CC2)cc1S(=O)(=O)N1CCCC1	.	.	-61.5	.
S=c1nc2ccccc2c2nc(-c3ccccc3)[nH]n12	.	3.98µM	.	.
Cc1ccc(SC[C@H](c2ccccc2)N2CCN(CC(C)C)CCC2=O)cc1	.	.	-88.8	.
Cc1nc(N2CCN(C(=O)c3ccco3)CC2)nc2c1C(=O)CC(C)C2 (stereo not given)	.	.	.	.
COc1ccc(-c2cc(N)n(S(=O)(=O)c3c(F)c(F)c(F)c(F)c3F)n2)cc1OC	.	.	-56.3	.
COC(=O)c1ccc(Oc2cc(C)nc(-n3nc(C)cc3C)n2)cc1	.	.	-82	.
CCCCC(c1nnnn1CCOC)N1CCN(Cc2ccccc2)CC1 (stereo not given)	.	.	-80	.
O=[N+]([O-])c1ccc(O)c(C2=NNC(c3ccccc3F)C2)c1 (stereo not given)	.	.	-121	.
COc1cc(O)c(C(CCN2CCN(c3ccccc3)CC2)c2ccc(N(C)C)cc2)c(OC)c1 (stereo not given)	.	.	.	.
CC1CCN(C(=O)CCCN2C(=O)c3cccnc3Oc3ccc(Cl)cc32)CC1	.	.	-65	.
COC(=O)N/N=C/c1ccccc1	.	.	.	42
Cc1ccc(C(=O)NCC(c2ccc3c(c2)OCO3)N2CCN(c3ccc(F)cc3)CC2)cc1 (stereo not given)	/	/	/	.
c1ccc2c(NC3CCCC3)nnc(NC3CCCC3)c2c1	.	.	-70.9	.
CN1CCC(N2CCN(C3CN(Cc4cn(Cc5cccc(C(F)(F)F)c5)nn4)S(=O)(=O)C3)CC2)CC1 (stereo not given)	/	/	.	.
CC(C)OCCCNC(=O)c1ccc2c(c1)N(Cc1c(F)cccc1Cl)C(=O)c1ccccc1S2	/	/	/	.
CC(=O)C1=CCC(c2ccc(Cl)cc2)N(S(=O)(=O)c2ccc(C)cc2)C1 (stereo not given)	/	/	.	.
Cn1c(-[n+]2c(-c3ccccc3)cc(-c3ccccc3)cc2-c2ccccc2)nc2c([N+](=O)[O-])cccc21	.	.	-60.1	.
O=C(CCCCCN1C(=O)CCC1=O)Nc1ncn[nH]1	.	.	-53	.
O=C1CCSC2(C(=O)N(Cc3ccc(F)cc3)c3ccccc32)N1c1ccc(Cl)cc1 (stereo not given)	/	/	/	.
COc1ccc(Oc2ccc(/C=C/C(=O)c3cccc(OC)c3)cc2[N+](=O)[O-])cc1	.	.	-56.1	.
CC(=O)NS(=O)(=O)c1ccc(Nc2ccc([N+](=O)[O-])c3nonc23)cc1	.	.	-54	.
O=C(NC1CCCCC1)C(c1ccc(-c2ccccc2)cc1)n1c(=O)c(-c2ccco2)nc2ccccc21 (stereo not given)	/	/	.	.
SMILES	TSHR antagonist	B2AR arrestin	D3 antag	D3 ag
COc1ccc(C2CC(O)(c3ccccc3)Oc3cc(OC)c(OC)c(OC)c32)cc1 (stereo not given)	.	?	.	.
CC1=C(c2ccc(C(C)C)cc2)S(=O)(=O)N=C1N1CCN(c2ccccc2F)CC1	/	/	/	.
c1ccc(N2CCN(CC3CCCCC3)CC2)cc1	.	.	-75.3	.
CCCCCCCCCOC(=O)C(CC(=O)O)N1CCOCC1 (stereo not given)	.	.	-52	.
Cc1ccc(Cl)cc1N1CCN(C(=O)CCS(=O)(=O)c2cc(Br)cc3c2N(C(=O)C2CC2)CC3)CC1	/	/	/	.
COc1ccccc1NC(=S)NC1CCCCC1	.	.	.	.
Nc1[nH]c(=S)[nH]c(=O)c1-c1ccccc1	.	.	-56.3	.
Cc1cc(O)ccc1C1(c2ccc(O)cc2C)OC(=O)c2ccccc21	.	.	.	.
CN1CC=C2C(C#N)=C(N)C(C#N)(C#N)[C@H](c3ccoc3)[C@H]2C1	.	.	.	.
COc1ccc(-c2cc(C(F)(F)F)nc(N)n2)cc1	.	.	.	.
C/C(=N\NC(=O)c1cc(C)nc2ccccc12)c1ccccn1	.	.	-73.8	.
C/C=C(\C)CN1CCN(c2ccc(C)cc2)CC1	.	.	-79	.
CCOC(=O)N1CCN(C(=O)c2ccc3c(c2)N(C)C(=O)/C(=C\c2ccc(OCC)c(OC)c2)S3)CC1	.	.	.	46
CCOc1ccc(NC(=O)C2CCC(C)(C(=O)O)C2(C)C)cc1 (stereo not given)	.	.	.	.
CSCCC(NS(=O)(=O)c1ccc2c(c1)oc(=O)n2C)C(=O)NCCc1ccc(C)cc1 (stereo not given)	/	/	/	.
CC(C)(C)c1ccc(OCc2cc(=O)n3c4c(sc3n2)CCCC4)cc1	/	/	/	.
Cc1cccc(N2CCN(CC(O)COc3ccccc3)CC2)c1 (stereo not given)	/	/	-71	.
O=C(O)CCS(=O)(=O)c1nc(-c2cccs2)cc(C(F)(F)F)n1	.	.	.	.
CCOc1cccc2sc(N(CCN(C)C)C(=O)c3cc4ccccc4cc3OC)nc12	.	.	-70.6	.
O=C(C1CCN(C2CCN(C/C=C/c3ccccc3)CC2)CC1)N1CCOCC1	.	.	.	.
COc1cc(NC(=O)CCN2CCN(c3ccccc3F)CC2)cc(OC)c1	.	.	.	.
C#C[C@]1(O)CC[C@H]2[C@@H]3CCc4cc(OC5CCCC5)ccc4[C@H]3CC[C@@]21C	.	.	.	.
O=S(=O)(c1ccc(F)cc1)N1CCN(CCOc2ccccc2)CC1	.	.	?	.
c1ccc(-c2nc(NCC3CCCO3)c3ccccc3n2)nc1 (stereo not given)	.	.	-52.8	.
COc1nn(-c2ccccc2)c(=O)c(Cl)c1Cl	.	.	-63.5	.
SMILES	TSHR antagonist	B2AR arrestin	D3 antag	D3 ag
CCC1Nc2ncnc(N3CCN(c4ccccn4)CC3)c2N(Cc2ccc(Cl)cc2)C1=O (stereo not given)	.	.	-104	.
Cc1cc2c(cc1C)N(CC(=O)N1CCCC1)C(=O)CC(c1ccccc1)=N2	.	.	-74.9	.
OCCN1CCN(CC(O)COc2ccc3ccccc3c2)CC1 (stereo not given)	.	.	?	.
Cc1cccc(OCC(=O)NCC(=O)N/N=C/c2cc(Br)cc(Br)c2O)c1	.	.	-80.9	.
Cc1cccc2c1-c1sc(C(=O)N3CCN(c4ccc(F)cc4)CC3)cc1CO2	/	/	/	.
CN(Cc1ccccc1)C(c1ccnc2ccccc12)c1nnnn1-c1ccc2c(c1)OCCO2 (stereo not given)	/	/	.	50.2
CCOC(=O)C1CCCN(CC(=O)Nc2c(F)c(F)c(F)c(F)c2F)C1 (stereo not given)	.	.	.	.
CC(=O)NCCNC(=O)CCCc1nnc2n(C)c(=O)c3sccc3n12	/	/	/	.
CCc1nnc(SCc2nc(-c3ccc(OC)c(OC)c3)oc2C)c2cc3sc(C)cc3n12	/	/	/	.
C=C(C)Cn1c(=O)c2c(nc3n2CCN3c2ccc(CC)cc2)n(C)c1=O	/	/	/	.
CNC(=O)c1nnsc1S(=O)c1ccc(Cl)cc1 (stereo not given)	.	.	-55	.
S=C(Nc1ccc(CN2CCCCC2)cc1)Nc1cccc(Cl)c1Cl	.	.	-75.8	.
COc1cc(/C=N/NC(=O)COc2ccc(Cl)cc2)ccc1OS(=O)(=O)c1ccc(C)cc1	.	.	-50.2	.
CCCCn1c(-c2cccnc2)nc2cc3[nH]c(=O)c(C(C)C)nc3cc21	.	.	.	.
CCc1c(C)c(C#N)c2nc3ccccc3n2c1NC	.	.	.	.
CC(=O)c1cccc(-c2ccc3c(=O)[nH]c(Nc4ccccc4)cc3c2)c1	/	/	.	31
